USP2a inh: blocks human ubiquitin-specific protease USP2a. USP2 core, Ub-CHOP2 coupled fluorogenic reporter, 485/531. Potency, µM (series often up to 38.3 µM), without a hit: at the highest dose activity change, negative = inhibition, actives largely listed as inhibitors. hit rate 0.01% among 330,000. AID 463254;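 note: plate controls were DMSO wells for no effect and full inhibition by NEM control for full effect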
Target sequence (O75604 whole entry, looked up): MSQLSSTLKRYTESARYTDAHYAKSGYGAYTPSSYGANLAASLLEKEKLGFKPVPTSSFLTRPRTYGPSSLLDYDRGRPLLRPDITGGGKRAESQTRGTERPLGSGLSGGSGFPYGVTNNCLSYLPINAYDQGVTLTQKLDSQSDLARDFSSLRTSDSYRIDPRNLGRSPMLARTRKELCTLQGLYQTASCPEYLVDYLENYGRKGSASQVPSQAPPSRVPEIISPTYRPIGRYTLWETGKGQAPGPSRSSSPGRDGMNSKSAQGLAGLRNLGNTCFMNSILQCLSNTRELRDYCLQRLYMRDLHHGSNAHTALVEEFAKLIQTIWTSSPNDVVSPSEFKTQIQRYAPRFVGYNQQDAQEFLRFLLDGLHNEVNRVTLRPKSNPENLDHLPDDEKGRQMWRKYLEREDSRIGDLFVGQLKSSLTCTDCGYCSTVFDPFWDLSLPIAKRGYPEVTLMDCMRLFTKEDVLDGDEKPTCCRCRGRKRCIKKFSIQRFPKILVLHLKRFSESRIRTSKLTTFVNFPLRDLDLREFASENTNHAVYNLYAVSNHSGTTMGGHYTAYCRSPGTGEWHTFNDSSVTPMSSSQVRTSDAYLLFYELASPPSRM
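USP2 core (10nM final) preincubated 30min RT with compound in 20mM Tris-HCl pH 8.0, 2mM CaCl2, 2mM beta-mercaptoethanol, 0.05% CHAPS; 25nM Ub-CHOP2 plus 25nM reporter substrate added, fluorescence (Ex485/Em531) read after 60min.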
rTrxR1 inhibitor: inhibitors of rat thioredoxin reductase 1; O89049; recombinant rTrxR1, NADPH fluorescence consumption, selenite substrate; Potency, µM (doses to about 114 µM), inactives show top-dose activity change, negative = inhibition, actives largely listed as inhibitors; hit rate 1% among 390,000; AID 588453; note: nearly all actives have a fitted effect of over 65% in size
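Rat TrxR1 (90 nM in the dispensed reagent) was pre-reduced with 400 uM NADPH for 5 min at room temperature, then incubated with compound for 15 min. After 400 uM selenite was added, NADPH fluorescence (Ex 340/Em 450 nm) was followed for 8 min.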
GALK inh: galactokinase (human) inhibition; AID 1868; P51570; hit rate 0.007% among 270,000; Potency, µM (top dose mostly 57.5 µM), for inactives: at the top dose activity change, negative = inhibition, hits mostly inhibitors; Purified GALK, Kinase-Glo residual ATP luminescence
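Luminescence from leftover ATP (Ultra-Glo luciferase/luciferin) served as read-out after a 1 h room-temperature reaction of 5 nM GALK with 35 uM ATP and 100 uM galactose.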
RGS4 inhibitor: blocks human RGS4-accelerated GTP hydrolysis; Transcreener GDP fluorescence polarization, RGS4-accelerated GTP hydrolysis; hit rate 0.039% among 390,000; AID 504845; P49798; Potency, µM (series often up to 114 µM), for inactives: top-dose activity change, negative = inhibition, most hits filed as inhibitors; note: nearly all actives have a fitted effect of over 75% in size
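MLSMR compounds (23 nl, pin-transferred) preincubated 10 min at room temperature with a 500nM (2x) first reagent, then RGS4 at 900nM (2x) plus Transcreener GDP mix added; fluorescence polarization (620/688 nm) read before and after 90 min at 30 °C.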
Eya2 phos inh: inhibitors of human Eya2 phosphatase activity; hit rate 0.006% among 330,000; Potency, µM (top dose mostly 76.9 µM), without a hit: at the highest dose activity, negative = inhibition, actives largely listed as inhibitors; recombinant Eya2, OMFP fluorescence dephosphorylation (OMFP is methylfluorescein phosphate); O00167
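Eya2 (0.2 uM) preincubated 10 min at ambient with compound, then OMFP substrate added at 50 uM; 10 min reaction in 50 mM HEPES pH 7.5, 50 mM NaCl, 5 uM MgCl2, 0.05% BSA, 1 mM DTT. Fluorescence read at Ex 485/Em 525 nm.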
TrxR1 substrate: substrates of rat thioredoxin reductase 1; O89049; purified TrxR1 substrate turnover, NADPH consumption readout; Potency, µM (titrated, usually from 114 µM), for inactives: at the top dose activity change, negative = substrate turnover; hit rate 0.01% among 390,000; AID 588456; note: nearly all actives have a fitted effect of over 50% in size
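Rat TrxR1, dispensed at 90 nM, was prereduced with 400 uM NADPH (final) for 5 min at ~22 deg C, then incubated with compound 15 min before 400 uM selenite. A first-read NADPH fluorescence drop versus no-compound background flagged substrates.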
Starred values were filed as active, the others as inactive; ? = inconclusive; . = not tested or not shown; [ ] = another dose, or the depositor's remark. Shown are actives, neighbours in structure and some others; about 1% of the full set was active somewhere. Calls come from the whole dose curve; as a rule, active = well fitted curve in the direction sought with a large enough effect; inconclusive = small, poorly fitted or top-dose-only effect, or another doubt; inactive = no such curve, though single readings can be large; an effect the other way counts as inactive or inconclusive. Unless noted, % is set by controls: 0 for no effect and ±100 for the full control effect; potency is the fitted concentration of half-maximal effect.

SMILES | USP2a inh | rTrxR1 inhibitor | GALK inh | RGS4 inhibitor | Eya2 phos inh | TrxR1 substrate
CN(C)c1ccc(/C=C2\C=Cc3ccccc32)c(F)c1 | . | -26% | . | . | . | -9%[0.0914 µM]
CCOC(=O)/C(=C\c1cccnc1)C(=O)c1cc(C(C)=O)c(Nc2ccccc2)s1 | 2% | 3.2µM* | -1% | ? | 12% | -6%
COC(=O)c1ccccc1NC(=S)NC(=O)c1ccccc1C | 2% | 11µM* | -2% | ? | 15% | 6%
CCCCOc1ccc(C(=O)CCN2CCOCC2)cc1 | 1% | 3.5µM* | 10% | ? | 20% | 3%[57.1 µM]
CC1=Nc2ccccc2/C1=C(/C)c1c(C)[nH]c2ccccc12 | . | 1% | . | . | . | -3%
COc1cccc(NC(=O)CSc2nnc(-c3ccco3)c(-c3ccco3)n2)c1 | -1% | 7.1µM* | 0% | ? | -4% | -5%
O=Cc1ccc(O)cc1 | . | -8% | . | . | . | -7%
C1=Cc2ccccc2/C1=C\c1cc2c3c(c1)CCCN3CCC2 | . | ? | . | . | . | 8%
COc1ccc(C2Nc3ccccc3C(=O)N2c2cccc3ccccc23)cc1COc1c(C)cccc1C (stereo not drawn) | . | 32% | . | 4% | . | 21%
O=C1NC(=S)S/C1=C\c1ccc(SCc2ccccc2)o1 | 1% | 25µM* | 0% | ? | -1% | 0%
O=C(NC1CCCC1)C(c1ccc(F)cc1)N(Cc1ccccc1Cl)C(=O)CCl (stereo not drawn) | 0% | 32µM* | 0% | 16% | -7% | -1%
Fc1ccc([C@@H]2Nc3ccccc3[C@@H]3C=CC[C@@H]32)cc1 | . | 28µM* | . | -25% | . | 2%
Cc1ccc(OC(=O)COc2ccccc2C)cc1 | 3% | 26% | -3% | 15% | -8% | 11%
C[n+]1cccc(/C=N/Nc2nc(Cl)c(C#N)c(Cl)c2Cl)c1 | 15% | 50µM* | 9% | -5% | 4% | -11%
CC(=O)N(c1ccc2ccccc2c1)C1SC(=O)N(c2cccc(C)c2)C1=O (stereo not drawn) | . | 9% | . | -10% | . | 2%
COCCn1c(SCC(=O)c2ccc(Cl)cc2)nnc1C(C)C | 1% | 6.3µM* | -1% | ? | -4% | 8%
COc1cc(/C=N/NC(=O)c2cc(-c3ccccc3Cl)nc3ccccc23)cc(OC)c1O | . | 20%[57.1 µM] | . | -15% | . | -8%
CC1(C)Nc2cccc3c(N=Nc4ccc(N=Nc5ccccc5)c5ccccc45)ccc(c23)N1 | . | 3% | . | . | . | -2%
O=C(c1ccc(Br)cc1)C(CN1CCOCC1)c1ccccc1 (stereo not drawn) | 1% | ? | 0% | ? | -13% | 16%[57.1 µM]
COc1cc(OC)nc(-n2ncc(Br)c(Br)c2=O)n1 | -2% | 3.5µM* | . | -21% | -6% | 6%
O=C(CCl)Nc1ccc(-c2ccccc2)cc1 | 0% | 11µM* | 2% | -34%[56.9 µM] | 0% | 0%
COc1ccc(Nc2cnn(-c3nc4ccccc4s3)c(=O)c2Cl)cc1 | 0% | 3.2µM* | -1% | ? | 1% | -2%
Cc1nc([N+](=O)[O-])c(C(=O)OCc2ccccc2Br)n1C | 5% | 6%[57.1 µM] | -2% | 5% | 12% | -4%
C1=C/C(=C2/C=Cc3ccccc32)c2ccccc2N1 | . | 3% | . | . | . | -6%
CC(=O)NC(Cc1ccc(O)cc1)C(=O)NCC(N)C(=O)c1ccccc1 (stereo not drawn) | . | -10% | . | . | . | 3%
CCOC(=O)C1=C(C)c2ccccc2N(C(=O)OC)C1(C)C(=O)OCC (stereo not drawn) | -1% | 35µM* | . | ? | -1% | -2%
O=C(COC(=O)/C=C/c1cccs1)Nc1nc(-c2ccccc2)cs1 | 1% | 56µM* | 0% | -6% | -1% | 1%

Source: PubChem BioAssay (National Center for Advancing Translational Sciences (NCATS))
